The whole screen tested about 67,000 compounds, of which about 300 (0.45%) showed an effect of 50% or more. The sample holds strong results, similar compounds and a random draw of the others, so the mix is not that of the screen.

In the assay the target is Polyketide synthase Pks13 (Mycobacterium tuberculosis (strain ATCC 25618 / H37Rv)) (UniProt I6X8D2). Put plainly: Mycobacterium tuberculosis Polyketide synthase 13 Thioesterase (PKS13). The format is functional. Set-up: scale not given: in the data most compounds retested in dose-response had high values. Particulars: 30 µM.
Polyketide synthase Pks13 (Mycobacterium tuberculosis (strain ATCC 25618 / H37Rv)), sequence (I6X8D2 whole entry): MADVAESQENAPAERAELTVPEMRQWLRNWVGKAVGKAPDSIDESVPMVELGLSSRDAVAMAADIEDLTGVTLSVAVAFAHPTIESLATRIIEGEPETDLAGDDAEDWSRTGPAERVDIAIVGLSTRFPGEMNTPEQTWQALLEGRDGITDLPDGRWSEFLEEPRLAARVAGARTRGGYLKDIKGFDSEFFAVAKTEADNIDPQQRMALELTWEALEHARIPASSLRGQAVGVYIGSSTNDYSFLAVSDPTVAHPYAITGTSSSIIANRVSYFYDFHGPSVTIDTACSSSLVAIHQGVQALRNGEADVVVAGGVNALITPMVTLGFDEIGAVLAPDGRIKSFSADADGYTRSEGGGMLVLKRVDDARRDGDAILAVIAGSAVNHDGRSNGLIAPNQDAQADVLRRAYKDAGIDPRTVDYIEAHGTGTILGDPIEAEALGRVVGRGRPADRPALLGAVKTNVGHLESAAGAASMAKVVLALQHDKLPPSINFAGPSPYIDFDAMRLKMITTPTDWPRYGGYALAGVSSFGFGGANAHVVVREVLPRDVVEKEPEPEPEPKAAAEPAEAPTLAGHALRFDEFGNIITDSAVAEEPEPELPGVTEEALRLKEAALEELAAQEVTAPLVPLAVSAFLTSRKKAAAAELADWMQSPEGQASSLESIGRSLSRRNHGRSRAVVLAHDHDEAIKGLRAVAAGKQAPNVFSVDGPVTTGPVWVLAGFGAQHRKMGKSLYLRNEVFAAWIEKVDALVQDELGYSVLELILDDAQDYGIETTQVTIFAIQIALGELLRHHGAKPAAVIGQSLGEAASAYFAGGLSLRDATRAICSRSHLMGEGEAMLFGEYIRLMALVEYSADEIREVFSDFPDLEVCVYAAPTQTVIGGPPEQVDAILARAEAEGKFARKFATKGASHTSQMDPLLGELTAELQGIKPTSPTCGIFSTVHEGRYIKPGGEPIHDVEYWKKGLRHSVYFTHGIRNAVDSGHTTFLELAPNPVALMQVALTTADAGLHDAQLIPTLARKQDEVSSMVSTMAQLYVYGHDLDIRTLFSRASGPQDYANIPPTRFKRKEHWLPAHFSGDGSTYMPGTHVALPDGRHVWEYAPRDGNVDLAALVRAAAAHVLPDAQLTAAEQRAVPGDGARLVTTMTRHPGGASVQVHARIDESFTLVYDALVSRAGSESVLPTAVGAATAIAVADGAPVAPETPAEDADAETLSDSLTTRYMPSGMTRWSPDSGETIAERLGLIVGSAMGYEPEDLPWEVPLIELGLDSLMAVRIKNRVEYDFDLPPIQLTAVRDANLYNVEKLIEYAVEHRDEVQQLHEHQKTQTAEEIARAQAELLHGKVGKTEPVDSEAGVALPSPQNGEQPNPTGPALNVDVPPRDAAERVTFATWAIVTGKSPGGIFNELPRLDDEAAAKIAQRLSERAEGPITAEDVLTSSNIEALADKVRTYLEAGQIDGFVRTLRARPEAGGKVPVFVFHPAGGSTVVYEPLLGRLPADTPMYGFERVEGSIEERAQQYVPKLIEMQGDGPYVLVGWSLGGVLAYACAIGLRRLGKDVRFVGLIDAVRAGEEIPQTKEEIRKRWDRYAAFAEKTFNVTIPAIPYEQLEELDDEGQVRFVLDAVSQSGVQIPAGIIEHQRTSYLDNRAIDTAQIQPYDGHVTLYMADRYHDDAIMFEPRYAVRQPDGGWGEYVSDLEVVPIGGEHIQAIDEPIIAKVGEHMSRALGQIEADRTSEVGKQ
As for `CN(Cc1ccco1)C[C@H]1OC[C@@H]2CCN(Cc3cccs3)C[C@@H]21`, the Percent Effect was -7.96%. The result for `O=C([C@H]1CC[C@@H]2[C@@H](CCN2c2ncccn2)O1)N1CCCCO1` reads 4.55%. As for `O=C(c1ccco1)N1C[C@H]2CCCN(CC3CCOCC3)[C@H]2C1`, the figure is 0.0598%; as for `Cn1ccnc1CN1CC[C@@H]2[C@@H](CCC(=O)N2CCc2c[nH]cn2)C1`, -26.1%. The result for `Cc1ccccc1CN1CCN(c2ncnc3c2NC(=O)CN3)CC1` reads -5.54%; that for `CC[C@H]1CN2CC[C@H]1C[C@@H]2CNC(=O)Nc1cccc(C(F)(F)F)c1`, -29.8%.

For `Cc1cscc1C(=O)Nc1cc(CSCCO)ccn1`, the Percent Effect came out at 11.8%. As for `Cc1noc([C@]23COC[C@H]2CN(S(=O)(=O)C2CC2)C3)n1`, the figure is -31.1%.

Consider `O=C1O[C@@H]2CN(Cc3cccc(O)c3)C[C@@H]2N1CCCN1CCOCC1`, for which the Percent Effect was found to be -3.82%. In the case of `CN1CCN(C(=O)N2C[C@H]3CC[C@@H]2CN(Cc2ccccc2)C3)CC1`, the Percent Effect turned out to be 7.3%. The result for `Cc1ccc(S(=O)(=O)n2ccn(C(=O)CC(C)C)c2=O)cc1` reads 10.8%.

Consider `CCCn1c(N2CCCC2)nc2c(C)nn(C)c2c1=O`, for which the Percent Effect is 67%. As for `CN(C)C(=O)c1cc2c(nc1NCC1CC1)CCNCC2`, the figure is -20.1%. The result for `O=C([C@@H]1COC[C@H]2CN(c3ccncn3)C[C@H]21)N1CCCCO1` reads -30%; that for `CCC(=O)N1CCN(C(=O)c2cn3ccsc3n2)[C@H]2CS(=O)(=O)C[C@H]21`, -15.8%.

As to `Cc1cccc(OC2CCN(c3nccnc3C#N)CC2)n1`, the Percent Effect was 85.3%. Take `COc1cccc(N2CCN(C(=O)C(O)c3ccccc3Cl)CC2=O)c1` (configuration not stated): the Percent Effect worked out at 55.5%.

Take `Cc1cc(C)n(-c2nc(C(=O)NCCN3CCC(C)CC3)cs2)n1`: the Percent Effect worked out at 51.2%. For the compound `CCc1ccc(C(O)CN2CCN(c3cccc(OC)c3)CC2)cc1` (configuration not stated), the Percent Effect was found to be 56.5%. As for `CNC(=O)c1cc2c(nc1N(C)C)CCN(C)CC2`, the figure is -20.6%; as for `CN1CCN(C(=O)[C@H]2C[C@@H]3CN(c4ncc(F)cn4)C[C@@H]3N2C)CC1`, -4.39%.

Take `CCS(=O)(=O)N1C[C@H]2CC[C@@]3(N=C(C)N(CC(C)C)C3=O)[C@H]2C1`: the Percent Effect is -10.2%. As for `CC1(NC(=O)Cc2csc(C(C)(C)C)n2)CCS(=O)(=O)C1` (configuration not stated), the figure is -0.313%.

`Cc1cnc(N2CCC3(CCN(CC4CCCC4)C3=O)CC2)nc1`: the Percent Effect is -3.7%. As for `N#Cc1c(N2CCCN(C3CCOCC3)CC2)nc2ccccn12`, the figure is 95.8%.

Regarding `Cc1oncc1C(=O)N1C[C@H](OCc2ccccn2)[C@H]2OCCC[C@H]21`, the Percent Effect is -0.48%. As for `O=C(c1cc2c([nH]c1=O)CCC2)N1CCCC1c1ccc(F)cc1` (configuration not stated), the figure is -4.09%. Take `O=C(Cn1ccc2cc(Br)ccc21)NC[C@@H]1CCCN2CCCC[C@H]12`: the Percent Effect was determined as -5.46%. For `CN(Cc1ccccn1)C1CCC[C@@H]2CN(CC3CC3)C[C@H]12` (some centres not stated), the Percent Effect was -21.9%. The result for `CS(=O)(=O)N[C@@H]1CN(Cc2ccoc2)C[C@@H]2CCCO[C@@H]21` reads -30.2%.

As to `CC(=O)N1CCCc2sc(C(=O)Nc3ccc(C)nc3)nc21`, the Percent Effect was -22.2%.

As to `CC(=O)N1CCO[C@@H]2CN(C(=O)NCc3ccccc3)CC[C@@H]2C1`, the Percent Effect was -30.5%. Turning to `O=C(Nc1cnc(N2CCOCC2)nc1)c1ccc(C(F)(F)F)cc1`, the Percent Effect was determined as 106%. As for `Cc1cc(C)c2cc(CNCc3ccccc3)c3nn(C)c(=O)n3c2c1`, the figure is -72.8%.

`CCOc1cc(C(=O)n2cccn2)cc(OCC)c1OCC`: the Percent Effect turned out to be 21.5%.

As to `CC1CN(C(=O)c2cc(=O)[nH]c3ccc(F)cc23)CCO1` (configuration not stated), the Percent Effect was 6.5%.

Take `Cc1nnc(N2CC[C@H]3C[C@@H](C(=O)NC4CCCC4)O[C@H]3C2)s1`: the Percent Effect was -27.2%. The result for `Cc1noc([C@@H]2CCO[C@@H]3CCN(Cc4cccs4)C[C@@H]32)n1` reads 2.92%; that for `Cn1cccc1-c1cc(C(=O)NCCCc2csc(N)n2)[nH]n1`, 3.3%.

Consider `Cc1nc(-c2ccc(Cl)s2)sc1C(=O)N(C)CC(N)=O`, for which the Percent Effect amounted to 88.9%.

As for `Cc1ccnc(OC[C@]23COC[C@H]2CN(C(=O)c2ccnn2C)C3)n1`, the Percent Effect was -7.96%.

As to `CN(C(=O)c1ccc(-n2ncc(C#N)c2N)cc1)C1CCCC1`, the Percent Effect came to -1.63%. For the compound `O=C(C[C@H]1[C@H]2CN(C(=O)CO)C[C@@H]12)Nc1cccnc1`, the Percent Effect is -10.3%. As for `CC(=O)c1cccc(NS(=O)(=O)c2cc(C)c(C(=O)O)s2)c1`, the figure is 11.7%; as for `Cc1cccc2cc(CNCCCN3CCOCC3)c(=O)[nH]c12`, -21.5%; as for `CC1(NC(=O)Cc2csc(NC(=O)c3ccccc3)n2)CCS(=O)(=O)C1` (configuration not stated), 51.1%. As to `Cc1nn(C)cc1-c1ccnc(N(C)Cc2ccoc2)n1`, the Percent Effect was 139%.

`Cn1ccc(C(=O)NCc2cccc(NC(=O)C3CCC3)c2)cc1=O`: the Percent Effect was determined as 107%. The result for `CC(=O)N1C[C@H](NC(=O)c2cscn2)[C@@H]2OCCC[C@@H]21` reads -14.1%.

On to `O=C(c1ccco1)N1CCO[C@@H]2CN(c3ncc(F)cn3)CC[C@@H]2C1`, for which the Percent Effect was -32.7%.

On to `O=c1[nH]c2cc3c(cc2cc1CN1CCCC1c1ccccn1)CCC3` (configuration not stated), for which the Percent Effect came to -17.3%. The result for `CC(=O)NCCNC(=O)c1sc(-c2ccc(C)cc2C)nc1C` reads -6.1%; that for `CN(C)S(=O)(=O)N1C[C@H]2CCC[C@@]2(COCc2cccnc2)C1`, -34%; that for `C=Cn1ncc(CN2C[C@@H]3C[C@@H](O)CN3C[C@@H]2Cc2ccccc2)c1C`, -6.39%.

`O=C(c1ccc(-n2cc(Br)cn2)cc1)N1CCN(c2cnccn2)CC1`: the Percent Effect worked out at 81.5%. With `Cc1nc(CNC(=O)N2CCN(c3ccc(Cl)cn3)CC2)sc1C`, the Percent Effect is 50.8%. As for `CC(C)c1cc(CN2CCC(N)CC2)no1`, the figure is 11.6%; as for `CCCc1ccc(C(=O)N2CCc3c(nc(C)nc3N(C)C)C2)cc1`, 6.78%.

With `CC(C)c1nc(CN2CCc3onc(-c4cccc(F)c4)c3C2)no1`, the Percent Effect came out at 91.2%.

On to `CC(=O)NCC1CCN(C(=O)NCc2ccc3c(c2)OCCO3)CC1`, for which the Percent Effect came out at -0.159%.

Consider `COc1ccc2[nH]c(C[C@@H]3C[C@@H](C(C)C)[C@H](CN(C)C)C=C3C)nc2c1`, for which the Percent Effect was 1.51%. As for `CC(C)(C)c1nc(CN(CCC2CCCCC2)CC(N)=O)no1`, the figure is 57.2%. On to `O=C(C1CCCO1)N1C[C@@H]2CCN(c3cnccn3)C[C@@H]2C1` (some centres not stated), for which the Percent Effect worked out at -10.1%. The result for `CCOCC1CN(C(=O)c2cccn2C)Cc2cnn(CC3CC3)c21` (configuration not stated) reads -11.3%; that for `Cc1cccc(CN2C[C@@H]3CN(C(=O)C4CCOC4)C[C@@H]3C2=O)c1` (some centres not stated), -8.77%. As for `Cc1ccnc(OC[C@@]23CCO[C@@H]2CCN(S(C)(=O)=O)C3)n1`, the figure is -29.2%. For the compound `COc1ccc(C(C)Nc2cnn(C)c(=O)c2Cl)cc1OC` (configuration not stated), the Percent Effect turned out to be 2.82%. With `CCCOc1cccc(NS(=O)(=O)c2cc(C(=O)O)cs2)c1`, the Percent Effect was 40.8%.

Turning to `O=C(c1cnco1)N1C[C@@H]2CC[C@H](Oc3ccccc3F)[C@@H]2C1`, the Percent Effect was 6.58%. `CCOC(=O)[C@]12CCCN(Cc3ccsc3)C[C@H]1CN(CCOC)C2`: the Percent Effect was -32.4%.

Take `Cc1ccc2[nH]c(CO[C@H]3CN(C(=O)C4CC4)C[C@H]3F)nc2c1`: the Percent Effect came out at 17.3%. Take `Cn1ccnc1CN1CCN2C[C@H](Oc3cccc(F)c3)C[C@H]2C1`: the Percent Effect amounted to 23.6%. In the case of `O=C1CO[C@H]2CN(Cc3ccccc3Br)C[C@@H]2N1`, the Percent Effect was 5.27%. With `CCc1nc(C)c(C(=O)N2C[C@H]3CC[C@@H]2CN(S(=O)(=O)N(C)C)C3)s1`, the Percent Effect was -18.5%. As for `O=C1CC(NCc2cnc(N3CCCC3)nc2)CN1c1ccccc1` (configuration not stated), the figure is 65.7%; as for `Cc1nc(O)cc(CNC(=O)CC[C@@H]2CCCN3CCCC[C@H]23)n1`, -2.37%. As for `CN(C)c1ccc(C(=O)N2CCN(C(=O)N3CCCCC3)CC2)nn1`, the figure is 65.3%.

For the origin of these results see ChEMBL document CHEMBL3988442, “University of Dundee, Small-Polar-MMV Screening Library” (2021).
